Source: PubChem BioAssay (National Center for Advancing Translational Sciences (NCATS))
TRb SRC2 PPI: inhibitors of human thyroid hormone receptor beta-SRC2 interaction | P10828 | TRbeta-SRC2 peptide binding, fluorescence polarization; receptor liganded with 1 µM T3 | Potency, µM (series often up to 106 µM), usual class: inhibitors | 280,000 compounds, 0.065% hits; note: nearly all actives have a fitted effect of over 50% in size
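Read-out is fluorescence polarization (555 nm excitation, 632 nm emission) of a Texas Red SRC2 coactivator peptide; loss of signal reflects blocked binding to human TRb ligand-binding domain in the presence of 1 uM T3.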
Tau fibril ThT: blocks human tau fibril formation measured by thioflavin T; P10636; recombinant tau K18 P301L, heparin-induced fibrillization, ThT fluorescence; Potency, µM (highest dose often 57.4 µM), hits mostly inhibitors; 270,000 compounds, 2.1% hits; AID 1460; note: nearly all actives have a fitted effect of over 55% in size
Target sequence (P10636 561-689 P618L limits assumed): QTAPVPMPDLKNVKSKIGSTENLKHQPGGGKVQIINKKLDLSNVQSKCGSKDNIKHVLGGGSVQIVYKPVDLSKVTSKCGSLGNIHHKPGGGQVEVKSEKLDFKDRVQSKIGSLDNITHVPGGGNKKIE
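Tau K18 P301L fragment (15 uM unlabeled plus 0.24 uM Alexa 594-labeled) in 100 mM sodium acetate pH 7 with compound, fibrillization induced by 20 uM heparin for 6 hr at 37 C. Thioflavin T (30 uM) added, fluorescence read after 1 hr (ex 450, em 510 nm).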
TexasRed fluor: counter-screen for TRb-SRC2 inhibitors: fluorescence interference; TRb/SRC2 Texas Red total fluorescence interference; Potency, µM (doses to about 106 µM); 280,000 compounds, 0.29% hits; active = well fitted curve in either direction with a large enough effect; inconclusive = small, poorly fitted or top-dose-only effect
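Flags fluorescent or light-absorbing compounds by total fluorescence, S + 2P, at 555 nm excitation and 632 nm emission. Mixture: 20 nM Texas Red SRC2 peptide, 0.6 uM human TRb LBD, 1 uM T3, 5% DMSO; compound exposure 5 h at ambient temperature.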
Tau FP inhib: inhibitors of human tau fibril formation; K18 P301L tau heparin fibrillization, Alexa594 FP, 6 h; 280,000 compounds, 0.39% hits; Potency, µM (highest dose often 57.7 µM), most hits filed as inhibitors; note: nearly all actives have a fitted effect of over 55% in size
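Heparin (20 uM) drove fibril formation of recombinant tau K18 P301L, 15 uM unlabeled with 0.24 uM Alexa 594 label, for 6 hr at 37 C in 100 mM sodium acetate pH 7. Fluorescence polarization (555/632 nm) read 1 hr after 30 uM ThT.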
GoLoco inh red: blocks human Gai1 binding to RGS12 GoLoco peptide, red readout; Gai1:RGS12 GoLoco peptide FP, rhodamine, 10 min; Potency, µM (doses to about 61.6 µM), usual class: inhibitors; 230,000 compounds, 0.44% hits; AID 880; active = well fitted inhibition curve with a large enough effect, not every such curve was filed as active; inactive = no such curve, though single readings can be large or run the other way; note: nearly all actives have a fitted effect of over 30% in size
Target sequence (P63096 whole entry, looked up): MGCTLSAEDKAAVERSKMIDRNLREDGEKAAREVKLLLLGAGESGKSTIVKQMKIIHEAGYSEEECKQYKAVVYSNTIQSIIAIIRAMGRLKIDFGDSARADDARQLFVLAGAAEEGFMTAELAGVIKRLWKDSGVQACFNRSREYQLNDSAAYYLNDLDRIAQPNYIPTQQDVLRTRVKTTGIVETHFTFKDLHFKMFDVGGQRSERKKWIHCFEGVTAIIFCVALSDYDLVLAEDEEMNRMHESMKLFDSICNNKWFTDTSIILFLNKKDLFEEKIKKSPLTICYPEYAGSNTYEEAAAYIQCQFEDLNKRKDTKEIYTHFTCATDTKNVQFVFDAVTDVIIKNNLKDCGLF
Tau fluor counter: counter-screen for tau fibril formation inhibitors; 280,000 compounds, 0.93% hits; Potency, µM (top dose mostly 57.7 µM); tau K18 P301L Alexa594 fluorescence, heparin fibrillization; AID 1463; note: nearly all actives have a fitted effect of over 55% in size
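Human tau K18 P301L (15 uM unlabeled, 0.24 uM Alexa 594-labeled) in 100 mM sodium acetate pH 7 with 20 uM heparin, 6 hr at 37 C. ThT 30 uM added, 1 hr ambient; Alexa 594 FP and total fluorescence read at 555/632 nm.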
Numbers stand for hits; 0 = inactive; ? = inconclusive; - = not tested or not shown; ! = not active in a repeat; [ ] = dose if it differs, or a comment. Sampled rows, rich in hits. Any-hit rate of the full collection: about 3.2%. Unless noted, calls come from the whole dose curve; as a rule, active = well fitted curve in the direction sought with a large enough effect; inconclusive = small, poorly fitted or top-dose-only effect, or another doubt; inactive = no such curve, though single readings can be large; an effect the other way counts as inactive or inconclusive.

SMILES	TRb SRC2 PPI	Tau fibril ThT	TexasRed fluor	Tau FP inhib	GoLoco inh red	Tau fluor counter
C=C(C)Cn1c(SCC(=O)c2ccc(OC)cc2)nc2sc3c(c2c1=O)CCCC3	0	0	0	?	-	0
O=C(/C=C/c1ccc(N2CCCCC2)c([N+](=O)[O-])c1)c1ccc(S(=O)(=O)N2CCCC2)cc1	0	10µM	0	?	0	0
CC1=C(C(=O)Nc2ccccc2)C(C(C)C)n2nc(SCc3ccccc3C)nc2N1 (stereo not drawn)	0	0	0	0	-	0
Cc1cccc(NC(=O)Cn2nnc(C(=O)NCc3cccs3)c2N)c1	0	0	0	?	-	0
Cc1cccc(C(=O)Nc2ccc(N3CCC(CCN4CCOCC4)CC3)c(C(=O)O)c2)c1	0	0	0	0	-	0
COC(=O)/C(=N/Nc1ccccc1Cl)Sc1nnc(C(O)c2ccccc2)n1-c1ccccc1 (stereo not drawn)	0	0	35.5µM[quencher]	0	0	0
Cc1cc(-c2ccc(N=Nc3ccc4c(S(=O)(=O)O)cc(S(=O)(=O)O)c(N)c4c3O)c(C)c2)ccc1N=Nc1ccc2c(S(=O)(=O)O)cc(S(=O)(=O)O)c(N)c2c1O	25.1µM	1.41µM	17.8µM[fluorescent]	3.16µM	0	0.794µM[quencher]
Cc1nn(C)c(C)c1N1C(=O)c2cccc3c(Br)ccc(c23)C1=O	?	0	0	0	0	0
COc1cc(/C=N/N2C(=O)CSC2=S)cc(Br)c1O	?	13µM	?	?	0	?
CC(C)COc1ccc(C(=O)Nc2sc3c(c2C(=O)O)CC(C)(C)OC3)cc1	0	16µM	0	0	0	?
CCOc1ccc(CCNC(=O)CCc2cn(Cc3ccc(F)cc3)c3ccccc23)cc1	0	0	0	0	-	0
COc1ccc(-c2ccc3c(N)c(C(=O)Nc4ccc(C)cc4C)sc3n2)cc1OC	0	?	0	0	-	8.9µM[quencher]
CC(=O)[C@H]1CC[C@@H]2[C@]1(C)CC=C1[C@@]23C=C[C@]2(C[C@H](O)CC[C@@]12C)[C@H](C(=O)O)[C@@H]3C(=O)O	-	-	-	-	0[14.2 µM]	-
CCOC(=O)C1CCN(C(=O)CSc2n[nH]c(-c3ccc(OC)cc3)n2)CC1	0	0	0	0	-	0
Cc1ccc(OC(=O)c2ccc(N3CCOCC3)c([N+](=O)[O-])c2)cc1	0	10µM	0	0	0	?
CSCC[C@H](N)C(=O)N[C@@H](C)C(=O)NCC(=O)N[C@@H](CCCN=C(N)N)C(=O)N[C@@H](CO)C(=O)NCC(=O)N[C@@H](CC(=O)O)C(=O)N[C@@H](CO)C(=O)N[C@@H](CC(=O)O)C(=O)N[C@@H](CCC(=O)O)C(=O)N[C@@H](CC(=O)O)C(=O)N[C@@H](CC(C)C)C(=O)N[C@@H](CC(C)C)C(=O)N[C@@H](CCCCN)C(=O)N[C@@H](C)C(=O)N[C@H](C(=O)O)C(C)C	0	-	0	-	-	-
Cc1ccc(-c2csc(-c3c[nH]c4ccccc34)n2)c(C)c1	0	14µM	0	?	0	10µM[quencher]
N=C1/C(=C\c2ccc(SCc3ccco3)o2)C(=O)N=C2SC=NN12	0	6.3µM	?	0	0	0
CCOc1ccc(CNS(=O)(=O)c2ccc(-c3coc(C)n3)cc2)cc1OC	0	0	0	0	-	0
Cc1ccc(-c2nc(N=Nc3ccc(O)cc3)n[nH]2)cc1	0	2.5µM	0	0	0	0
Cn1nc(C(F)(F)F)c2cc(C(=O)Nc3ccc(C(F)(F)F)cc3)sc21	0	-	0	28.2µM	0	?
S=C(S)NCCNC(=S)S	0	-	?	-	-	-
CCOC(=O)c1ccc(NC(=O)CSc2nc(-c3cccs3)cc(C(F)(F)F)c2C#N)cc1	0	0	0	0	-	0
O=C(Nc1nc2ccc3ccccc3c2s1)c1ccc(N2CCCCC2)c([N+](=O)[O-])c1	0	4µM	0	0	0	0
CC(C)(C)C1C/C(=C/c2ccccn2)C(=O)/C(=C/c2ccccn2)C1 (stereo not drawn)	0	11µM	0	?	0	0
SMILES	TRb SRC2 PPI	Tau fibril ThT	TexasRed fluor	Tau FP inhib	GoLoco inh red	Tau fluor counter
CCN1C(=O)/C(=C\c2cccs2)C(C(=O)OC)=C1C	0	?	0	0	0	0
Cc1cc(Nc2cccc(Cl)c2)nc2ccc(NC(=O)c3cccnc3)cc12	0	?	0	0	-	7.9µM[quencher]
CC(C)(C)c1ccc(OCc2ccc(C(=O)N/N=C/c3ccc(O)c(O)c3)cc2)cc1	0	?	0	0	0	16µM[quencher]
COc1ccc(-c2nc(C)c(CCNC(=O)C(=O)Nc3ccccc3C#N)s2)cc1OC	0	?	0	0	-	0
CCC1CN(C(=O)C2CCN(S(=O)(=O)c3c(C)noc3/C=C/c3ccc(C)cc3)CC2)c2cc(C)ccc2O1 (stereo not drawn)	0	0	0	0	-	0
CCOC(=O)/C=C/C(=O)Nc1ccccc1-c1ccccc1NC(=O)/C=C/C(=O)OCC	0	20µM	0	?	0	0
CCOC(=O)c1ccc(N2C(=O)c3[nH]nc(-c4ccc(C)cc4)c3C2c2cccc(F)c2)cc1 (stereo not drawn)	0	0	0	?	-	0
O=C(O)c1cc(O)c2c(c1)C(=O)c1cccc(O)c1C2=O	0	18µM	?	?	0	18µM![quencher]
O=C1C=CC(=O)N1CCCCCCN1C(=O)C=CC1=O	0	?	0	25µM	0	0
Cc1ccc(S(=O)(=O)NC2OC(=O)C(Cl)=C2Cl)cc1 (stereo not drawn)	0	28µM	0	?	0	0
O=C(Nc1nc2n(n1)C(c1ccc(F)cc1)C=C(c1ccccc1)N2)c1ccco1 (stereo not drawn)	0	0	0	0	-	0
CCOc1ccccc1CN(CCc1ccc2c(c1)OCO2)Cc1cc(OC)c(OC)cc1OC	0	0	0	0	-	0
